Screening data from PubChem BioAssay.
In the library only some 0.93% were active in any assay of this set; here they are far more common.
CDC25B-CDK2 inh: human CDC25B-CDK2/CyclinA binding inhibition; P30305+P24941; HTRF CDC25B-CDK2/CyclinA binding, anti-His/anti-Flag; stronger effect = higher value; z-score (no concentration beside the values); 94,000 compounds, 0.72% hits; AID 1259370; in the data active means z-score above about 3.2
HIV TAR-Tat: HIV-1 TAR-Tat binding disruption | 100,000 compounds, 0.6% hits | HIV-1 TAR RNA, Tat peptide displacement FRET; stronger effect = higher value | z-score (test concentration not listed) | AID 1259389; active means z-score of 3 or more in at least 2 runs
Numbers without * were called inactive; · = no result given.

SMILES	CDC25B-CDK2 inh	HIV TAR-Tat
C=CCN(Cc1nc(-c2ccc(C)cc2)no1)S(=O)(=O)c1ccccc1	-1.6	0.25
COc1ccc(N2CSC3=C(C#N)C(c4ccc(Cl)cc4)CC(=O)N3C2)cc1OC (stereo unspecified)	1.5	2.4
CCN1CCN(S(=O)(=O)c2ccc3c(c2)c(=O)n(CC(=O)N2CCCC2)c(=O)n3C)CC1	·	1.8
COc1ccc(OCc2nc3ccc(Cl)cc3[nH]2)cc1	2	1.3
O=C1CN(Cc2ccccc2F)S(=O)(=O)c2ccccc2N1Cc1ccc(F)cc1	·	2.7
O=C1c2ccccc2C(=O)c2c1oc(C(F)(F)F)c2C(=O)c1ccc2ccccc2c1	9.3*	·
CC(=O)N1c2ccc(S(=O)(=O)N3CCCC3)cc2CC1C(=O)N1CCCCC1 (stereo unspecified)	·	0.93
O=C(NCc1ccco1)c1ccc2c(=O)[nH]c3c(C(=O)NC4CCCC4)sc(=S)n3c2c1	·	16*
CN1CCc2c(sc(N)c2C#N)C1	·	-0.14
Cc1ccccc1N1C(N)=NC(N)=NC1(C)C	-0.13	·
CCCn1c(C2CC(=O)N(CC3CC3)C2)nc2ccccc21 (stereo unspecified)	-1.3	0.61
O=C(NCCc1ccc(Cl)cc1)c1cc2c(s1)CSC2	·	0.16
O=C(O)c1cc(-c2cn[nH]c2-c2ccccc2)nc2ccc3ccccc3c12	22*	·
Clc1ccccc1/C=C/c1nn2c(-c3ccco3)nnc2s1	3.2	19*
O=C(Nc1ccc2c(c1)OCO2)c1ccc(Cn2nc(N3CCN(c4ccccc4)CC3)ccc2=O)o1	·	17*
CCn1cc(S(=O)(=O)c2ccc(C)cc2)c(=O)c2cc(C)ccc21	-1.6	1.4
CC(=O)Oc1cc(-c2coc3cc(OC(C)=O)c(OC(C)=O)c(OC(C)=O)c3c2=O)cc(OC(C)=O)c1OC(C)=O	·	25*
CCOCCCNc1cc(N2CCN(c3ccccc3)CC2)c2noc3c2c1C(=O)c1ccccc1-3	-1.5	1.6
O=C1Nc2ccccc2S(=O)(=O)N1Cc1cccc(F)c1	·	0.28
CSc1sc(C(=O)NNC(=O)Nc2ccc(Cl)cc2)c2c1C1(CCC2)SCCS1	-1.5	·
COc1ccc(-c2nc(Cn3nc(C)c4c(C)onc4c3=O)c(C)o2)cc1OC	·	-0.15
Cc1nnc2c(Oc3ccc(Cl)cc3)nc3ccccc3n12	16*	0.92
COC(=O)c1c(C)oc2ccc(O)c(CN3CCCC(C)C3)c12 (stereo unspecified)	-1.1	0.85
Cc1cc(C)c2c(C)c(C(=O)NCC(c3ccc(C)o3)N(C)C)oc2c1 (stereo unspecified)	-2.2	-0.71
Cc1c(Cl)cccc1NC(=O)CSc1nc(-c2ccco2)nc2cc(=O)[nH]n12	·	1.3
SMILES	CDC25B-CDK2 inh	HIV TAR-Tat
CC(O)c1nc2ccc(-c3ccc4nc(C(C)O)[nH]c4c3)cc2[nH]1 (stereo unspecified)	6.8*	-0.52
Cc1ccc(/C=c2/sc3n(c2=O)C(N)=C(C#N)C(c2ccc(C)o2)C=3C#N)o1 (stereo unspecified)	6.6*	·
CCSc1nc2c(c(=O)[nH]1)C(c1cccc(O)c1)CC(=O)N2 (stereo unspecified)	-1.4	0.62
Cc1cc(C)n(-c2nc3c(c(=O)n2CC(N)=O)CCCC3)n1	·	12*
CCC(C)Cn1c(C)c2c(=O)n(-c3nc4ccccc4s3)[nH]c2cc1=O (stereo unspecified)	-1.5	1.2
Nc1ccccc1SC/C=C/CSc1ccccc1N	15*	·
CSc1nc(C)cc(Nc2ccc(N3CCC(C)CC3)cc2)n1	-0.87	0.65
Cc1nc(-c2ccc(S(=O)(=O)Nc3cccc(C)c3C)cc2)co1	·	1.4
O=C(O)/C=C/C(=O)Nc1ccc(C(F)(F)F)cc1NC(=O)/C=C/C(=O)O	-0.58	·
CCCCn1c(C)c(C)c2c1ncn1nc(-c3ccc(OC)cc3)nc21	-2.3	1.6
O=C(CSc1nc2ncccc2o1)Nc1ccc2c(c1)OCCO2	·	-0.27
Cc1oc2ncnc(N3CCOCC3)c2c1C(=O)N1CCN(c2ccccc2)CC1	·	0.59
N#CC1=C2SCN(c3ccccc3F)CN2C(=O)CC1c1ccccc1 (stereo unspecified)	6.5*	0.23
CC(=O)N1c2ccc(S(=O)(=O)NCC3CCC(C(=O)NCC4CCCO4)CC3)cc2CC1C (stereo unspecified)	·	-0.21
COC(=O)C(N)Cc1ccc(O)c(O)c1 (stereo unspecified)	-2.2	-0.49
COc1ccc(OC)c(C2CC(=O)N3CN(C4CCCCC4)CSC3=C2C#N)c1 (stereo unspecified)	5.3*	-0.96
COc1cccc2c1Oc1nc(-c3ccc(Br)cc3)[nH]c(=O)c1C2	-0.14	0.47
O=C(Nc1ccccc1SCc1cc(=O)n2c(-c3ccccc3)csc2n1)c1ccco1	·	8.4*
O=C(NCc1ccccc1)c1sc(=S)n2c1[nH]c(=O)c1ccccc12	·	8.4*
O=C(C1=Cc2cc(Cl)ccc2OC=C1)N1CCOCC1	0.23	1.1
CC(C)OCCCNC(=O)c1noc2c1CCc1sccc1-2	·	0.09
O=S(=O)(NC1CCCCC1Nc1ccccc1)c1ccc(Cl)cc1 (stereo unspecified)	1.1	0.63
COc1ccc(NC(=O)NC(C)c2c(-n3cccc3)sc3c2CCCC3)cc1OC (stereo unspecified)	11*	0.45
O=C1c2ccccc2-c2onc3c(N4CCN(c5ccccc5F)CC4)cc(NCCO)c1c23	0.96	2.3
CC(C)NC(=O)CCc1nc(-c2cccs2)no1	-0.89	2.3
SMILES	CDC25B-CDK2 inh	HIV TAR-Tat
O=c1[nH]c(Nc2ccccc2)cc2ccccc12	16*	-7.4
O=C(Cn1nc2cnc3ccccc3n2c1=O)Nc1ccc2c(c1)OCCO2	-2.4	0.48
CCOC(=O)c1cnc2nc(-c3cccnc3)[nH]n2c1=O	-0.45	0.44
COc1ccc(CNc2ccc3c(c2)ncn3C)cc1OC	2.3	1.3
CCOc1cc(CNCCSc2nnnn2C)cc(Cl)c1OC	0.59	0.53
Cc1ccc(NC(=O)NCc2ccc(C#N)cc2)cc1Cl	-1.1	·
O=C1NC(NS(=O)(=O)c2ccccc2)(C(F)(F)F)C(=O)N1c1ccc(F)c(Cl)c1 (stereo unspecified)	18*	·
O=C1c2ccccc2-c2onc3c(N4CCCCC4)cc(NCCN4CCCC4)c1c23	-0.44	0.1
Clc1ccccc1/C=C/c1nn2c(-c3cccnc3)nnc2s1	-0.23	-0.55
CN(C)CCN1C(C(=O)c2ccccc2)=C(OC(=O)c2ccco2)c2ccccc2S1(=O)=O	0.68	0.45
CCN(Cc1cc2cc(C)ccc2[nH]c1=O)S(=O)(=O)c1ccc(C)cc1	-2.5	0.92
Cc1nc(SCC(=O)c2ccc(Cl)cc2)cc(-c2ccccc2)n1	-4	0.62
Cc1ccc2c(ccc(/C=C3\Sc4ccccc4N3C)[n+]2C)c1	0.39	-9.2
O=C(c1ccco1)N1CCN(S(=O)(=O)c2ccc(F)cc2)CC1	·	17*
O=C1c2cc(O)cc(O)c2OC[C@@H]1c1ccc(O)c(O)c1	·	23*
CC1=C(c2ccc(Cl)cc2)S(=O)(=O)N=C1N1CCN(c2ccccc2)CC1	-1.1	0.48
O=C(CSc1ccsc1[N+](=O)[O-])Nc1ccc(Br)cc1F	3.6	13*
CC1CCCCC1NC(=O)C1CCN(C(=O)N2CCOc3ccc(Cl)cc32)CC1 (stereo unspecified)	·	0.92
O=C1Nc2ccccc2S(=O)(=O)N1c1ccc(Br)cc1	-0.56	·
Cc1ccc2[nH]c(=O)c(CN(C(C)C)S(=O)(=O)c3ccccc3)cc2c1	-2.8	19*
CC(C)NC(=O)c1sc(=S)n2c1[nH]c(=O)c1ccc(C(=O)NC(C)c3ccccc3)cc12 (stereo unspecified)	·	0.68
Cc1ccc(NS(=O)(=O)c2ccc(-c3ccc(=O)[nH]n3)o2)cc1C	·	-0.43
CCOc1ccc(Br)cc1CNc1ccc2[nH]c(=O)[nH]c2c1	7.5*	-4.5
COc1ccc(Oc2ccc(C(F)(F)F)cc2NC(=O)Nc2csc3ccccc23)cc1	-2.2	·
